For 6 sequences, PBM binding z-score results are on record in the supplement of paper PMC6555819.

Test in all cases: PBM binding z-score (relative to random genomic background probes); higher = stronger binding; sequences stand for … in GC…GCGATTGACAGCGTAGAATGAAGG
In assay [1] the test system is FXR:RXRa (NR concentration 270 nM, RXRa partner concentration 90 nM). The essentials:
(§1)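 Regression normalization was applied to scanned fluorescence from custom Agilent 4×180K protein-binding microarrays. Before scanning, arrays were incubated 1 h with ligand-free nuclear receptor dimers, and binding was detected with antibodies against each partner (one per run). Binding z-scores use the random background probes as reference.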

For assay [2], the system named is LXRa:RXRa (NR concentration 270 nM, RXRa partner concentration 90 nM). The essentials:
as §1

Assay [3] deals with LXRa homodimer (NR concentration 270 nM). An outline of the steps: as §1
Assay [4] concerns LXRb:RXRa (NR concentration 270 nM, RXRa partner concentration 90 nM). An outline of the steps: as §1
The test system of assay [5] is LXRb homodimer (NR concentration 270 nM). An outline of the steps:
as §1

In assay [6] the test system is PPARa:RXRa (NR concentration 270 nM, RXRa partner concentration 90 nM). An outline of the steps: as §1
For assay [7], the system named is PPARg:RXRa (NR concentration 180 nM, RXRa partner concentration 90 nM). The essentials:
as §1

In assay [8] the test system is PPARg:RXRa 270nM:90nM, anti-RXR (NR concentration 270 nM, RXRa partner concentration 90 nM). The essentials: as §1
For assay [9], the system named is PPARg:RXRa 30nM:10nM, anti-RXR (NR concentration 30 nM, RXRa partner concentration 10 nM). The essentials: as §1
The subject of assay [10] is PPARg:RXRa 90nM:30nM, anti-RXR (NR concentration 90 nM, RXRa partner concentration 30 nM). The essentials:
as §1

In assay [11] the test system is PPARg:RXRa DBDmut IVT, anti-RXR (DBD mutation: RXRa K156A/R161A, NR concentration 270 nM, RXRa partner concentration 90 nM). The essentials: as §1
The test system of assay [12] is PPARg:RXRa IVT, anti-PPARg (NR concentration 270 nM, RXRa partner concentration 90 nM). An outline of the steps:
as §1

Assay [13] has as its system PPARg DBDmut:RXRa IVT, anti-PPARg (DBD mutation: PPARg1 K132A/R137A, NR concentration 270 nM, RXRa partner concentration 90 nM). The essentials: as §1
Assay [14] has as its system PPARg DBDmut IVT, anti-PPARg (DBD mutation: PPARg1 K132A/R137A, NR concentration 270 nM). The essentials: as §1
For assay [15], the system named is PPARg homodimer (NR concentration 180 nM). The essentials: as §1
For assay [16], the system named is PXR:RXRa (NR concentration 270 nM, RXRa partner concentration 90 nM). The essentials: as §1
The test system of assay [17] is PXR homodimer (NR concentration 270 nM). The essentials:
as §1

Assay [18] has as its system RARa:RXR (NR concentration 270 nM, RXRa partner concentration 90 nM). The essentials: as §1
In assay [19] the test system is RARa homodimer (NR concentration 270 nM). The essentials:
as §1

For assay [20], the system named is RARb:RXRa (NR concentration 270 nM, RXRa partner concentration 90 nM). The essentials:
as §1

Take TCTGCTAGGTCAGTTGGTCAGCGAACGAGCTGCC: the PBM binding z-score in [1] was 1.05; in assay [2], 0.587; in [3] it was -0.495; in [4] it was 0.166; in assay [5], 0.433; in assay [6] it was 1.57. For the same sequence, the PBM binding z-score in assay [7] is 0.47; in assay [8], 1.87; in assay [9], 1.06; in assay [10] it was 1.38; in [11], 2.76; in assay [12] it was 3.21. The PBM binding z-score was -0.0304 in [13]; 0.518 in assay [14]; 0.0639 in assay [15]; 0.0473 in assay [16]; -0.82 in [17]; 0.461 in assay [18]. The PBM binding z-score in assay [19] was -1.14; in [20] it was 3.55.

Regarding TCTATTAGTTGATTAGGGCAACCAAAACAGCGGA, the PBM binding z-score in assay [1] turned out to be 0.762; in [2], 0.673; in assay [3], 0.188; in assay [4], 0.699; in assay [5], 0.773; in assay [6] it was 1.06. Further, the PBM binding z-score is 0.435 in [7]; 2.01 in [8]; 3.9 in assay [9]; 2.83 in assay [10]; 2 in assay [11]; 1.72 in assay [12]. The PBM binding z-score in assay [13] stood at 1.55; in [14] it was 1.68; in assay [15], 0.9; in [16] it was 0.429; in [17], 0.323; in [18], 0.556. Moreover, the PBM binding z-score came out at 1.11 in [19] and 0.905 in assay [20].

For GCTTCTAGGTCAACTGATGGTCAGCTAAAGCTCG, the PBM binding z-score was 4.49 in assay [1]; 3.12 in assay [2]; 0.562 in assay [3]; 2.48 in assay [4]; 1.06 in assay [5]; 4.69 in assay [6]. Moreover, the PBM binding z-score stood at 6.35 in assay [7]; 5.64 in assay [8]; 3.01 in assay [9]; 5.05 in [10]; 7.69 in [11]; 7.25 in assay [12]. For the same sequence, the PBM binding z-score in assay [13] is 0.0953; in [14] it was 0.797; in assay [15] it was 2.01; in [16], 1.97; in assay [17] it was -0.405; in [18], 3.16. Moreover, the PBM binding z-score in assay [19] amounted to 0.124; in assay [20], 4.42.

As to CTCGAAAGGTCGGATGAGGTGAGTATACGGATAA, the PBM binding z-score in assay [1] was 2.61; in [2] it was 2.09; in [3], 0.0368; in [4] it was 1.69; in assay [5], -0.334; in assay [6], 3.17. Also, the PBM binding z-score came to 1.02 in assay [7]; 1.66 in assay [8]; 0.432 in assay [9]; 0.958 in assay [10]; 0.154 in assay [11]; 0.983 in assay [12]. In addition, the PBM binding z-score was 0.973 in assay [13]; -0.0346 in [14]; 0.968 in assay [15]; 3.55 in [16]; -0.0327 in [17]; 2.62 in assay [18]. In addition, the PBM binding z-score turned out to be 0.562 in [19] and 3.32 in [20].

For the sequence GCAAGTTGGTCAGTAAAAGGTCACACACCGGTCG, the PBM binding z-score worked out at 3.28 in assay [1]; 4.29 in [2]; 4.58 in assay [3]; 4.17 in assay [4]; 0.833 in [5]; 4.62 in assay [6]. The PBM binding z-score in assay [7] came out at 3.08; in assay [8], 4.43; in assay [9] it was 2.58; in assay [10], 3.92; in assay [11] it was 1.27; in assay [12], 2.7. Further, the PBM binding z-score was found to be 0.611 in assay [13]; 0.159 in assay [14]; 4.55 in [15]; 5.2 in [16]; 1.01 in assay [17]; 5.84 in [18]. The PBM binding z-score in assay [19] worked out at 1.75; in [20], 4.17.

TGACTGAGGTTATAAGATCAGGGAACGTTGCAAA: the PBM binding z-score is 1.3 in assay [1]; 1.14 in assay [2]; -0.497 in [3]; 1.08 in assay [4]; -0.238 in [5]; 2.27 in assay [6]. Further, the PBM binding z-score is 0.706 in assay [7]; 0.976 in assay [8]; 0.531 in assay [9]; 0.783 in [10]; -0.568 in [11]; 0.535 in assay [12]. Further, the PBM binding z-score in assay [13] was -0.045; in [14], -0.27; in assay [15] it was 0.479; in [16] it was 0.649; in assay [17] it was -0.0741; in [18] it was 1.25. Moreover, the PBM binding z-score in [19] is -0.694; in [20], 1.15.
